TR-FRET SRC-2 ct: counter-screen for PPARgamma SRC-2 recruitment agonists: TR-FRET artefact | stronger effect = higher value | TR-FRET ratio at 8 µM | 200,000 compounds, 0.4% hits | AID 1049
PPARg SRC-3 ag: PPARgamma-driven SRC-3 recruitment agonism; P37231; biochemical PPARgamma/SRC-3 coactivator recruitment assay; activation, % at 8 µM; 200,000 compounds, 0.26% hits; in the data active means activation above about 23%;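 further: 0% = DMSO and 100% = reference agonist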
Target sequence (P37231 whole entry, looked up): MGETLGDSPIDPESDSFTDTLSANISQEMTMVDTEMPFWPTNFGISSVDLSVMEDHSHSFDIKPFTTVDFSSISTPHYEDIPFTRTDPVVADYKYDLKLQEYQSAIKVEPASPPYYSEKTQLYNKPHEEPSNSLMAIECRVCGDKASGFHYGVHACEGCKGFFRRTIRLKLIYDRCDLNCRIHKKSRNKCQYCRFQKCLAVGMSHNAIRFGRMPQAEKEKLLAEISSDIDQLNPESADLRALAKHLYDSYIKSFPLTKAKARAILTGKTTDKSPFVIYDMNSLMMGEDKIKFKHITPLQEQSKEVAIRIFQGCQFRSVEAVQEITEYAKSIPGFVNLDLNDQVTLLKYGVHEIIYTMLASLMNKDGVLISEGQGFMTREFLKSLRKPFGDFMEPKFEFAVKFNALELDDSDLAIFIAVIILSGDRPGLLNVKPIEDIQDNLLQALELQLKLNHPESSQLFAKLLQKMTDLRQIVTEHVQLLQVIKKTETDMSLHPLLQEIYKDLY
PPARg SRC1 recr: PPARgamma-driven SRC-1 recruitment agonism; P37231; PPARgamma-SRC-1 coactivator recruitment biochemical assay; activation, % at 8 µM; 200,000 compounds, 0.41% hits; AID 631; in the data active means activation above about 19%;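 further: 0% = DMSO and 100% = reference agonist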
SRC1 TRFRET art: flags TR-FRET format artefacts in PPARgamma SRC-1 recruitment agonist screen; 99,000 compounds, 0.34% hits; TR-FRET ratio at 8 µM; TR-FRET detection artefact counter-screen, emission ratio; stronger effect = higher value; in the data active means TR-FRET ratio above about 2300
SRC3 TRFRET art: counter-screen for PPARgamma SRC-3 recruitment agonists: TR-FRET artefact; PPARgamma/SRC-3 format; stronger effect = higher value; TR-FRET ratio at 8 µM; 99,000 compounds, 0.39% hits; AID 1048
PPARg SRC2 recr: promotes SRC-2 coactivator recruitment by human PPARgamma; activation, % at 8 µM; AID 1032; PPARgamma LBD-SRC-2 recruitment, biochemical; P37231; 200,000 compounds, 0.34% hits; in the data active means activation above about 22%;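 further: 0% = vehicle and 100% = reference agonist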
Numbers without * were called inactive; x = not tested or not shown. Sampled rows, rich in hits. Any-hit rate of the full collection: about 0.9%. Unless noted, no stated cut-off is given here; in the data, active means TR-FRET ratio above about 2000; inactive means the rest.

SMILES	TR-FRET SRC-2 ct	PPARg SRC-3 ag	PPARg SRC1 recr	SRC1 TRFRET art	SRC3 TRFRET art	PPARg SRC2 recr
COc1ccccc1-c1cc(-c2ccccc2)nc(SC(C(N)=O)c2ccccc2)c1C#N (configuration not stated)	3201*	-1.4	8.1	x	x	6.7
COc1cc(-c2nnc(SCC(=O)N3c4ccccc4Sc4ccccc43)o2)cc(OC)c1OC	1583	6.8	1.5	x	x	-2.8
O=C1c2ccccc2CC1Sc1nnc(-c2ccncc2)o1 (configuration not stated)	1537	-4.2	-8.8	x	x	0.8
COc1ccc(CN2CCN(S(=O)(=O)c3ccc(NC(C)=O)cc3)CC2)c(OC)c1OC	1665	-1.1	2.9	1698	1457	6.3
COC(=O)c1ccc2c(=O)n(-c3ccccc3)c(=S)[nH]c2c1	1472	-0.3	0.8	1949	1579	0.3
COc1ccccc1C(=O)NCC1(c2ccccc2)CCCC1	1589	0.5	1.8	2107	1573	5.3
COc1ccc(C2=NN(S(C)(=O)=O)C(c3cccs3)C2)cc1OC (configuration not stated)	1450	-2.2	-10.3	1454	1614	-1.2
CCOc1ccccc1Nc1nnc(SCC(=O)Nc2nc(-c3ccc(OC)cc3)cs2)s1	2038*	6.5	5.6	2149	1775	6.6
O=C(Nc1cccc(F)c1)c1ccc2c(c1)OCO2	1477	5.9	-4.4	x	x	2.2
CCOC(=O)c1ccc(NC2=CC(=O)CC(c3ccco3)C2)cc1 (configuration not stated)	2006*	2.0	7.3	2177	1806	14.5
O=C(COC(=O)c1ccc(Br)cc1)Nc1ccccc1Br	1703	8.7	0.6	1849	1624	0.7
O=C(CSc1ccc2ccccc2c1Br)Nc1cccc(S(=O)(=O)NC2=NCCCCC2)c1	1866	10.3	6.1	1973	2200*	12.8
O=c1[nH]c(=S)[nH]c2sccc12	2050*	5.5	-1.3	2108	1856	7.5
Cc1ccn2c(-c3n[nH]c(=S)n3C)c(C)nc2c1	1535	1.3	-4.8	1585	1434	-0.4
Cc1ccc(Cc2ccc(C(=O)NNC(N)=S)o2)cc1	1208	0.3	-4.5	1590	1600	-4.3
O=C(C1=C[C@@H](c2ccc(Br)cc2)C[C@@H](OCCCCO)O1)N1CCN(Cc2ccc3c(c2)OCO3)CC1	1592	31.4*	1.1	1764	1729	6.2
COc1ccc(C2Nc3ccccc3C(=O)N2c2ccccc2)cc1CSc1ccccn1 (configuration not stated)	1815	2.9	-3.8	1840	2243*	-8.7
COc1ccc(/C=C\C(=O)NCc2ccc3c(c2)cc(C)n3C)cc1OC	1597	5.3	12.0	1954	2112*	0.0
Cc1cccc(Nc2ccc(C(=O)N3CCOCC3)cn2)c1	1985*	2.8	9.2	2076	1601	6.8
O=C(O)Cc1ccc(C(=O)c2ccc(Cl)cc2Cl)s1	1896	0.3	0.2	2208	1693	7.4
Cc1[nH]c2ccccc2c1/C=N/Nc1ccccn1	2002*	8.9	15.2	1781	1761	9.7
Cn1c(C(=O)NCCCN2CCN(c3ccccc3F)CC2)cc2c(=O)n(C)c3ccccc3c21	1516	-2.8	-3.6	x	x	-10.9
Cc1csc(NC(=O)c2cc(-c3ccccc3)nc3ccccc23)n1	1775	0.9	1.3	1776	1714	-10.9
CC(C)CC(NC(N)=O)C(=O)Nc1ccc(Oc2ccccc2)cc1 (configuration not stated)	1587	2.1	5.7	1885	1689	8.8
Cc1ccc(S(=O)(=O)N2CCCCC2)cc1NC(=O)CSc1nccn1C	1736	3.1	3.9	2368*	1625	-4.3
SMILES	TR-FRET SRC-2 ct	PPARg SRC-3 ag	PPARg SRC1 recr	SRC1 TRFRET art	SRC3 TRFRET art	PPARg SRC2 recr
COc1ccc(-c2cc(-c3ccccc3)nc(SCC(=O)Nc3ncc(C)s3)c2C#N)cc1	1511	0.5	-2.9	1750	1299	-4.7
COc1ccc(-c2cc(-c3cccs3)c(C#N)c(SCC(=O)NCc3ccccc3)n2)cc1	1693	4.7	39.4*	x	x	5.8
Cc1occc1C(=O)N/N=C/C=C\c1ccccc1[N+](=O)[O-]	1654	5.6	9.5	1846	1550	4.5
O=C(COC(=O)c1ccccc1C(=O)c1ccccc1)NCCc1ccccc1	1651	5.9	20.9*	1888	1639	5.0
CC(=O)NC1=NC(=O)/C(=C/c2cc(C)n(-c3cccc(C(=O)O)c3)c2C)S1	1638	1.7	-0.5	2073	1697	4.6
O=C(Nc1ccc([N+](=O)[O-])cc1)/C(=C/c1cccc([N+](=O)[O-])c1)NC(=O)C1CCCCC1	1705	8.4	-0.7	x	x	24.5*
Cc1cccc(CSc2nc3c(c(-c4cccs4)c2C#N)CN(C)CC3)c1	1415	-4.2	-0.7	1666	1672	0.7
COc1cccc(-c2ccc(C#N)c(SCC(=O)NCCc3cccc(Cl)c3)n2)c1	1982*	16.8	11.1	x	x	20.6
COc1ccc(-n2c(O)c(/C=N/NS(=O)(=O)c3cccc([N+](=O)[O-])c3)c3ccccc3c2=O)cc1OC	1428	5.9	21.5*	1942	1532	-5.5
CCOC(=O)C1=C(C)Nc2ccccc2N=C1NC(=O)C(c1ccccc1)c1ccccc1	1768	3.3	4.2	2300	2077*	9.6
O=[N+]([O-])c1cccc(/C=N/NS(=O)(=O)c2ccccc2)c1	1638	-0.4	1.0	1742	1452	3.3
CC1Nc2nc(NC(=O)C(C)(C)C)[nH]c(=O)c2N(C)C1C (configuration not stated)	1595	-2.5	6.8	1728	1693	-3.6
COc1ccc(-c2noc(Cc3ccccc3OC)n2)cc1	1718	25.7*	3.8	x	x	6.8
CC1(C(=O)NCc2ccc(Cl)c(Cl)c2)Oc2ccccc2NC1=O (configuration not stated)	1627	5.6	9.6	1611	1645	-1.3
CC(C)CC(NC(=O)CNC(=O)C1O[C@@H]2OC(C)(C)O[C@@H]2[C@H]2OC(C)(C)O[C@@H]12)C(=O)O (some centres not stated)	1573	0.2	4.2	1480	1390	2.4
O=C(Nn1c(O)c(C=C2N=c3ccccc3=N2)sc1=S)c1ccc(Cl)cc1	1686	-0.2	3.5	x	x	-4.5
COC(=O)c1c(C(=O)OC)c2cc(C)ccn2c1Cl	1615	2.9	5.6	x	x	8.7
O=C(c1ccccc1)c1cnc(-c2ccc(Cl)cc2)s1	1816	-1.2	28.6*	x	x	-5.6
CN1c2ccsc2C(O)=C(C(=S)Nc2ccc(F)c(Cl)c2)S1(=O)=O	1502	-7.0	7.8	x	x	0.3
O=C(CCCCCn1c(=S)[nH]c2cc3c(cc2c1=O)OCO3)N1CCN(Cc2ccccc2)CC1	1588	10.7	5.3	x	x	12.3
O=C(CSc1nc2ccccc2c(=O)n1-c1ccc(F)cc1)Nc1cc(S(=O)(=O)N2CCOCC2)ccc1Cl	2011*	4.4	-0.8	2193	2000	4.0
Cc1cccc(NC(=O)c2sc3nc(-c4ccc(F)cc4)cn3c2C)n1	1617	-3.9	35.5*	x	x	-1.5
O=C(Nc1nccs1)c1ccc(COc2ccccc2Cl)o1	1668	4.9	1.0	1842	1704	9.0
CCOc1ccc2[nH]c(=O)c(C(c3nnnn3C3CCCCC3)N3CCN(C)CC3)cc2c1 (configuration not stated)	1495	1.2	22.9*	2124	1653	5.2
COC(=O)\C(C(C)=O)=C(/C=C/C=C/C=C/N(C)C)N(C)C	1539	7.5	3.9	x	x	-1.5
